# Laboratory results published in PubChem BioAssay (NCATS).
# Where “and” joins values, the source holds several entries; their conditions need not be identical. Equal values may be shown once. Inconclusive results are not listed. Calls of active or inactive are those of the source. Calls follow the shape of the dose curve; as a rule, active = well fitted inhibition curve with a large enough effect; inconclusive = small, poorly fitted or top-dose-only effect; inactive = flat fitted curve, though single readings scatter.
# Experiment: Drug repurposing screens with cells derived from glioblastoma tumor samples (AID 1345199); also: nearly all actives have a fitted effect of over 40% in size
# Settings: GBM patient neurospheres viability, ATP luminescence, 48 h; at 45.9 µM (top of the series); tumour line B
# Method in brief: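 Four patient lines of CD133+ GBM neurospheres were screened at several concentrations; hits were retested in those lines plus three slower-growing GBM lines, using 48-hour treatment and ATP-based viability.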
# % is scaled to controls: 0 for no effect and ±100 for the full control effect.
row,Compound,"activity, negative = cell killing"
1,O=C(OCC(COC(=O)c1cccnc1)(COC(=O)c1cccnc1)COC(=O)c1cccnc1)c1cccnc1,-3.98% (inactive)
2,O=P(O)(O)OCC(O)CO (centres undefined),-9.32% (inactive)
3,CCOC(=O)NNc1ccc(N(CC)CC(C)O)nn1 (centres undefined),-1.62% (inactive)
4,CCNC(=O)NCCCOc1cccc(CN2CCCCC2)c1,-3.43% (inactive)
5,CC(=O)OCC[N+](C)(C)C,-0.685% (inactive)
6,Nc1c[n+](N2CCOCC2)no1,3.67% (inactive)
7,O=C1CC[C@H](C(=O)N2CCCCC2)N1,5.57% (inactive)
8,COc1ccccc1OCC1CNC(=O)O1 (centres undefined),-0.636% (inactive)
9,O=C(Oc1ccccc1)c1ccccc1O,-4.53% (inactive)
10,CC(C(=O)O)c1ccc(/C=C2\CCCCC2=O)cc1 (centres undefined),-2.39% (inactive)
11,Cc1nc([N+](=O)[O-])cn1-c1ccc([N+](=O)[O-])cc1,-9.26% (inactive)
12,CC(COc1ccccc1)NN (centres undefined),-5.24% (inactive)
13,C1N2CN3CN1CN(C2)C3,-5.59% (inactive)
14,O=C(CCCCCCCCC#CI)Oc1ccccc1,-16.2% (inactive)
15,O=C(c1ccccc1)c1ccccc1,2.19% (inactive)
16,CC(=O)OCC(=O)[C@@]1(O)[C@H](OC(C)=O)C[C@H]2[C@@H]3CCC4=CC(=O)C=C[C@]4(C)[C@@]3(F)[C@@H](O)C[C@@]21C,-11.4% (inactive)

row,Compound,"activity, negative = cell killing"
1,CC1c2ccccc2CN1NC(=O)c1ccc(Cl)c(S(N)(=O)=O)c1 (centres undefined),-2.5% (inactive)
2,CC(C)(C)C(=O)OCOC(=O)C1N2C(=O)CC2S(=O)(=O)C1(C)C (centres undefined),-8.27% (inactive)
3,CO/N=C(/C(=O)N[C@@H]1C(=O)N2C(C(=O)O)=C(Cn3nnc(C)n3)CS[C@H]12)c1csc(N)n1,-1.74% (inactive)
4,CCOc1ccc(NS(=O)(=O)c2ccc(N)cc2)nn1,-20.8% (inactive)
5,Cc1ccc(O)cc1,-22.9% (inactive) and -5.16% (inactive)
6,C[N+]1(CC2COC(c3ccccc3)(c3ccccc3)O2)CCCCC1 (centres undefined),-10.9% (inactive)
7,CC(C)(C)C(O)/C=C/c1ccc2c(c1)OCO2 (centres undefined),-14.2% (inactive)
8,CO/N=C(/C(=O)N[C@@H]1C(=O)N2C(C(=O)OCOC(=O)C(C)(C)C)=C(C)CS[C@H]12)c1csc(N)n1,-3% (inactive)
9,CC(C)=CCC/C(C)=C/CC/C(C)=C/CCC(=O)OC/C=C(\C)CCC=C(C)C,-1.59% (inactive)
10,CCOC(=O)Cn1cccc1-c1nc(-c2ccc(OC)cc2)c(-c2ccc(OC)cc2)s1,-12.2% (inactive)
11,OCc1cccnc1,-6.38% (inactive)
12,CC(C)(C)c1nnc(NS(=O)(=O)c2ccccc2)s1,-2.48% (inactive)
13,O=C(O)CCCC[C@@H]1SC[C@@H]2NC(=O)N[C@@H]21,-20.7% (inactive)
14,N[C@@H](Cc1cc(I)c(O)c(I)c1)C(=O)O,3.22% (inactive)
15,CC1CN(c2cc3c(cc2F)c(=O)c(C(=O)O)cn3-c2ccc(F)cc2F)CCN1 (centres undefined),-0.773% (inactive)
16,CCC(C(=O)NC(=O)NC(C)=O)c1ccccc1 (centres undefined),-11.4% (inactive)

# Same assay, conditions: GBM patient neurospheres viability, ATP luminescence, 48 h; at 45.9 µM (top of the series); tumour line D
row,Compound,"activity, negative = cell killing"
1,O=C(OCC(COC(=O)c1cccnc1)(COC(=O)c1cccnc1)COC(=O)c1cccnc1)c1cccnc1,3.04% (inactive)
2,O=P(O)(O)OCC(O)CO (centres undefined),5.18% (inactive)
3,CCOC(=O)NNc1ccc(N(CC)CC(C)O)nn1 (centres undefined),-9.84% (inactive)
4,CCNC(=O)NCCCOc1cccc(CN2CCCCC2)c1,-22.4% (inactive)
5,CC(=O)OCC[N+](C)(C)C,1.13% (inactive)
6,Nc1c[n+](N2CCOCC2)no1,-1.79% (inactive)
7,O=C1CC[C@H](C(=O)N2CCCCC2)N1,0.144% (inactive)
8,COc1ccccc1OCC1CNC(=O)O1 (centres undefined),-0.575% (inactive)
9,O=C(Oc1ccccc1)c1ccccc1O,13.5% (inactive)
10,CC(C(=O)O)c1ccc(/C=C2\CCCCC2=O)cc1 (centres undefined),-17% (inactive)
11,Cc1nc([N+](=O)[O-])cn1-c1ccc([N+](=O)[O-])cc1,-5.48% (inactive)
12,CC(COc1ccccc1)NN (centres undefined),14.4% (inactive)
13,C1N2CN3CN1CN(C2)C3,-12.9% (inactive)
14,O=C(CCCCCCCCC#CI)Oc1ccccc1,-0.884% (inactive)
15,O=C(c1ccccc1)c1ccccc1,8.55% (inactive)
16,CC(=O)OCC(=O)[C@@]1(O)[C@H](OC(C)=O)C[C@H]2[C@@H]3CCC4=CC(=O)C=C[C@]4(C)[C@@]3(F)[C@@H](O)C[C@@]21C,-13% (inactive)

row,Compound,"activity, negative = cell killing"
1,CC1c2ccccc2CN1NC(=O)c1ccc(Cl)c(S(N)(=O)=O)c1 (centres undefined),-6.17% (inactive)
2,CC(C)(C)C(=O)OCOC(=O)C1N2C(=O)CC2S(=O)(=O)C1(C)C (centres undefined),-8.54% (inactive)
3,CO/N=C(/C(=O)N[C@@H]1C(=O)N2C(C(=O)O)=C(Cn3nnc(C)n3)CS[C@H]12)c1csc(N)n1,2.54% (inactive)
4,CCOc1ccc(NS(=O)(=O)c2ccc(N)cc2)nn1,5.52% (inactive)
5,Cc1ccc(O)cc1,-8.77% (inactive) and -8.54% (inactive)
6,C[N+]1(CC2COC(c3ccccc3)(c3ccccc3)O2)CCCCC1 (centres undefined),-20.2% (inactive)
7,CC(C)(C)C(O)/C=C/c1ccc2c(c1)OCO2 (centres undefined),-29.5% (inactive)
8,CO/N=C(/C(=O)N[C@@H]1C(=O)N2C(C(=O)OCOC(=O)C(C)(C)C)=C(C)CS[C@H]12)c1csc(N)n1,4.02% (inactive)
9,CC(C)=CCC/C(C)=C/CC/C(C)=C/CCC(=O)OC/C=C(\C)CCC=C(C)C,-0.887% (inactive)
10,CCOC(=O)Cn1cccc1-c1nc(-c2ccc(OC)cc2)c(-c2ccc(OC)cc2)s1,-21.7% (inactive)
11,OCc1cccnc1,-1.28% (inactive)
12,CC(C)(C)c1nnc(NS(=O)(=O)c2ccccc2)s1,-22.3% (inactive)
13,O=C(O)CCCC[C@@H]1SC[C@@H]2NC(=O)N[C@@H]21,-14.6% (inactive)
14,N[C@@H](Cc1cc(I)c(O)c(I)c1)C(=O)O,2.54% (inactive)
15,CC1CN(c2cc3c(cc2F)c(=O)c(C(=O)O)cn3-c2ccc(F)cc2F)CCN1 (centres undefined),-11% (inactive)
16,CCC(C(=O)NC(=O)NC(C)=O)c1ccccc1 (centres undefined),-13.3% (inactive)
